Read-out in experiment [1]: Cyclin Dependent Kinase Inhibitor 1A (CDKN1A), CDKN1A (gene 1026)
Briefly: LTEA_HepaRG_CDKN1A: Life Technologies and Expression Analysis (LTEA) Assay for Cyclin Dependent Kinase Inhibitor 1A (CDKN1A) using HepaRG (AID 2283450). The note with it: mRNA level, 48 h; actives raise or lower the signal. In outline: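 Differentiated HepaRG cells in serum-free induction medium, exposed 48 h in duplicate to eight half-log concentrations up to 100 uM in 0.5% DMSO. mRNA measured by TaqMan qRT-PCR, normalized to ACTB, GAPDH, POLR2A; bidirectional fit versus DMSO.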

Read-out in experiment [2]: Cyclin D1 (CCND1), CCND1 (gene 595)
Put plainly: LTEA_HepaRG_CCND1: Life Technologies and Expression Analysis (LTEA) Assay for Cyclin D1 (CCND1) using HepaRG (AID 2283451). The note with it: mRNA level, 48 h; actives raise or lower the signal. Summed up: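 Differentiated HepaRG cells exposed 48 h in serum-free induction medium to eight half-log concentrations from 100 uM top, 0.5% DMSO, duplicates. CCND1 mRNA measured by Fluidigm TaqMan qRT-PCR, normalised to ACTB, GAPDH, POLR2A; bidirectional fit.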

Read-out in experiment [3]: catalase (CAT), CAT (gene 847)
Briefly: LTEA_HepaRG_CAT: Life Technologies and Expression Analysis (LTEA) Assay for catalase (CAT) using HepaRG (AID 2283452). The note with it: mRNA level, 48 h; actives raise or lower the signal. In outline:
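Differentiated HepaRG cells in serum-free induction medium were dosed 48 h in duplicate, eight half-log concentrations from 100 uM in 0.5% DMSO. Transcript measured by TaqMan qRT-PCR, normalised to ACTB/GAPDH/POLR2A, fitted bidirectionally against DMSO.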

Read-out in experiment [4]: flavin-containing dimethylaniline monooxygenases 3 (FMO3), FMO3 (gene 2328)
Briefly: LTEA_HepaRG_FMO3: Life Technologies and Expression Analysis (LTEA) Assay for flavin-containing dimethylaniline monooxygenases 3 (FMO3) using HepaRG (AID 2283453).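 On AC50: FMO3 transcript by TaqMan qRT-PCR normalized to ACTB GAPDH and POLR2A.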 The note with it: mRNA level, 48 h; actives raise or lower the signal. In outline: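 HepaRG, 48 h exposure, 8-pt half-log series from 100 uM, 0.5% DMSO vehicle, duplicates; FMO3 transcript by Fluidigm TaqMan qRT-PCR, housekeeping-normalized; gain/loss fit vs DMSO.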

Read-out in experiment [5]: Cytochrome P450 (CYP1A1), CYP1A1 (gene 1543)
Briefly: LTEA_HepaRG_CYP1A1: Life Technologies and Expression Analysis (LTEA) Assay for Cytochrome P450 (CYP1A1) using HepaRG (AID 2283454). The note with it: mRNA level, 48 h; actives raise or lower the signal. In outline: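 Differentiated human HepaRG cells, after 48 h plating, exposed in duplicate for 48 h in serum-free induction medium to 8 half-log concentrations up to 100 uM in 0.5% DMSO. CYP1A1 mRNA by qRT-PCR, normalized to ACTB/GAPDH/POLR2A; bidirectional fit versus DMSO.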

Read-out in experiment [6]: CFLAR gene, CFLAR (gene 8837)
Briefly: LTEA_HepaRG_CFLAR: Life Technologies and Expression Analysis (LTEA) Assay for CFLAR gene using HepaRG (AID 2283455). The note with it: mRNA level, 48 h; actives raise or lower the signal. In outline:
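HepaRG cells were plated for 48 h, switched to serum-free induction medium, then exposed in duplicate for 48 h to 8 concentrations (top 100 uM, half-log steps, 0.5% DMSO). CFLAR mRNA was measured by qRT-PCR, normalized to ACTB, GAPDH and POLR2A.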

Read-out in experiment [7]: Forkhead box O1 (FOXO1), FOXO1 (gene 2308)
Put plainly: LTEA_HepaRG_FOXO1: Life Technologies and Expression Analysis (LTEA) Assay for Forkhead box O1 (FOXO1) using HepaRG (AID 2283456). The note with it: mRNA level, 48 h; actives raise or lower the signal. Summed up:
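Differentiated human HepaRG cells in serum-free induction medium were exposed in duplicate for 48 h to eight half-log concentrations (top 100 uM, 0.5% DMSO). FOXO1 mRNA was measured by TaqMan qRT-PCR, normalised to ACTB, GAPDH and POLR2A, and fitted bidirectionally against DMSO.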

Read-out in experiment [8]: growth arrest and DNA damage 45 (GADD45A), GADD45A (gene 1647)
Put plainly: LTEA_HepaRG_GADD45A: Life Technologies and Expression Analysis (LTEA) Assay for growth arrest and DNA damage 45 (GADD45A) using HepaRG (AID 2283458). The note with it: mRNA level, 48 h; actives raise or lower the signal. In outline: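 Differentiated HepaRG cells were exposed in duplicate for 48 h in serum-free induction medium to 8-point half-log concentrations up to 100 uM in 0.5% DMSO. GADD45A mRNA was measured by TaqMan qRT-PCR, normalized to ACTB, GAPDH and POLR2A, with bidirectional fitting versus DMSO.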

Read-out in experiment [9]: Forkhead box O3 (FOXO3), FOXO3 (gene 2309)
Put plainly: LTEA_HepaRG_FOXO3: Life Technologies and Expression Analysis (LTEA) Assay for Forkhead box O3 (FOXO3) using HepaRG (AID 2283459). The note with it: mRNA level, 48 h; actives raise or lower the signal. Summed up: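 Differentiated human HepaRG cells in serum-free induction medium were exposed in duplicate for 48 h to eight half-log concentrations up to 100 uM in 0.5% DMSO. FOXO3 mRNA was quantified by qRT-PCR, normalized to ACTB, GAPDH and POLR2A, with bidirectional fitting versus DMSO.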

Read-out in experiment [10]: ABC Transporter (ABCB1), ABCB1 (gene 5243)
Briefly: LTEA_HepaRG_ABCB1: Life Technologies and Expression Analysis (LTEA) Assay for ABC Transporter (ABCB1) using HepaRG (AID 2283460). The note with it: mRNA level, 48 h; actives raise or lower the signal. Summed up:
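Differentiated human HepaRG cells, plated 48 h then switched to serum-free induction medium, were exposed in duplicate to eight half-log concentrations up to 100 uM in 0.5% DMSO for 48 h. ABCB1 mRNA was measured by TaqMan qRT-PCR, normalized to ACTB/GAPDH/POLR2A.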

Read-out in experiment [11]: ABC Transporter (ABCC3), ABCC3 (gene 8714)
Put plainly: LTEA_HepaRG_ABCC3: Life Technologies and Expression Analysis (LTEA) Assay for ABC Transporter (ABCC3) using HepaRG (AID 2283462). The note with it: mRNA level, 48 h; actives raise or lower the signal. In outline:
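Differentiated human HepaRG cells exposed 48 h in serum-free induction medium, 0.5% DMSO vehicle, 8-point half-log series to 100 uM in duplicate. ABCC3 mRNA by qRT-PCR, normalised to ACTB, GAPDH, POLR2A; bidirectional fit vs DMSO.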

Read-out in experiment [12]: ABC Transporter (ABCB11), ABCB11 (gene 8647)
Put plainly: LTEA_HepaRG_ABCB11: Life Technologies and Expression Analysis (LTEA) Assay for ABC Transporter (ABCB11) using HepaRG (AID 2283463). The note with it: mRNA level, 48 h; actives raise or lower the signal. In outline:
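Differentiated human HepaRG cells were exposed for 48 h in serum-free induction medium to eight half-log concentrations up to 100 uM in 0.5% DMSO. ABCB11 mRNA was quantified by qRT-PCR, normalized to ACTB, GAPDH and POLR2A, and fitted bidirectionally versus DMSO.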

Read-out in experiment [13]: ABC Transporter (ABCC2), ABCC2 (gene 1244)
Put plainly: LTEA_HepaRG_ABCC2: Life Technologies and Expression Analysis (LTEA) Assay for ABC Transporter (ABCC2) using HepaRG (AID 2283464). The note with it: mRNA level, 48 h; actives raise or lower the signal. In outline: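 Differentiated HepaRG cells in serum-free induction medium exposed 48 h to eight half-log concentrations up to 100 uM, 0.5% DMSO, in duplicate. ABCC2 mRNA measured by qRT-PCR (TaqMan, Fluidigm), normalized to ACTB, GAPDH and POLR2A. Fitted in both directions against DMSO.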

Read-out in experiment [14]: Broad substrate specificity ATP-binding cassette transporter ABCG2 (Homo sapiens) (UniProt Q9UNQ0)
Put plainly: LTEA_HepaRG_ABCG2: Life Technologies and Expression Analysis (LTEA) Assay for ABC Transporter (ABCG2) using HepaRG (AID 2283465). The note with it: mRNA level, 48 h; actives raise or lower the signal. In outline:
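Differentiated HepaRG cells in serum-free induction medium were exposed for 48 h, in duplicate, to eight half-log concentrations up to 100 uM in 0.5% DMSO. ABCG2 mRNA was measured by TaqMan qRT-PCR, normalized to ACTB, GAPDH and POLR2A, and fitted bidirectionally versus DMSO.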

Read-out in experiment [15]: ATP-citrate lyase (ACLY), ACLY (gene 47)
Briefly: LTEA_HepaRG_ACLY: Life Technologies and Expression Analysis (LTEA) Assay for ATP-citrate lyase (ACLY) using HepaRG (AID 2283466). The note with it: mRNA level, 48 h; actives raise or lower the signal. In outline: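 Differentiated human HepaRG cells in serum-free induction medium exposed 48 h, in duplicate, to eight half-log concentrations from 100 uM top in 0.5% DMSO; ACLY mRNA measured by qRT-PCR, normalized to ACTB, GAPDH, POLR2A, fitted bidirectionally versus DMSO.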

Read-out in experiment [16]: Bcl-2 (BAD) gene, BAD (gene 572)
Briefly: LTEA_HepaRG_BAD: Life Technologies and Expression Analysis (LTEA) Assay for Bcl-2 (BAD) gene using HepaRG (AID 2283469). The note with it: mRNA level, 48 h; actives raise or lower the signal. In outline:
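Differentiated human HepaRG cells in serum-free induction medium were exposed in duplicate for 48 h to eight concentrations (top 100 uM, half-log steps, 0.5% DMSO). BAD mRNA was quantified by qRT-PCR normalised to ACTB, GAPDH and POLR2A, with bidirectional fitting versus DMSO.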

Read-out in experiment [17]: growth arrest and DNA damage 45 (GADD45B), GADD45B (gene 4616)
Briefly: LTEA_HepaRG_GADD45B: Life Technologies and Expression Analysis (LTEA) Assay for growth arrest and DNA damage 45 (GADD45B) using HepaRG (AID 2283461). The note with it: mRNA level, 48 h; actives raise or lower the signal. In outline:
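Differentiated human HepaRG cells in serum-free induction medium exposed 48 h in duplicate to eight concentrations, top 100 uM, half-log steps, 0.5% DMSO. GADD45B mRNA by TaqMan qRT-PCR, normalized to ACTB, GAPDH, POLR2A; bidirectional fit versus DMSO.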

Read-out in experiment [18]: Peroxisomal acyl-coenzyme A oxidase 1 (ACOX1) gene, ACOX1 (gene 51)
Put plainly: LTEA_HepaRG_ACOX1: Life Technologies and Expression Analysis (LTEA) Assay for Peroxisomal acyl-coenzyme A oxidase 1 (ACOX1) gene using HepaRG (AID 2283467). The note with it: mRNA level, 48 h; actives raise or lower the signal. Summed up: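 Differentiated human HepaRG cells were exposed in duplicate for 48 h in serum-free induction medium to eight half-log concentrations up to 100 uM in 0.5% DMSO. ACOX1 mRNA was then quantified by TaqMan qRT-PCR, normalized to ACTB, GAPDH and POLR2A.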

Read-out in experiment [19]: Alkaline Phosphatase, Placental (ALPP) gene, ALPP (gene 250)
Put plainly: LTEA_HepaRG_ALPP: Life Technologies and Expression Analysis (LTEA) Assay for Alkaline Phosphatase, Placental (ALPP) gene using HepaRG (AID 2283468). The note with it: mRNA level, 48 h; actives raise or lower the signal. Summed up:
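HepaRG cells plated 48 h, then exposed in duplicate for 48 h in serum-free induction medium to 8-point half-log series from 100 uM in 0.5% DMSO. ALPP mRNA by TaqMan qRT-PCR, normalized to ACTB/GAPDH/POLR2A; bidirectional fit versus DMSO.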

Experiment [20] in a line: CEETOX_H295R_TESTO: CeeTox H295R High-throughput Steroidogenesis Assay for Testosterone (TESTO) (AID 2283457). The note with it: actives raise or lower the signal. In outline: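 H295R adrenal cells, passage ≤10, exposed to chemicals for 48 h. Testosterone in medium measured by MTBE extraction and HPLC-MS/MS against a 7-point standard curve. Bidirectional fit versus DMSO; MTT viability checked in the same wells.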

Activity calls are given as the source filed them. How the source made its calls: active means hit-call score of the fitted dose curve at least 0.9, where 1 is the maximum; inactive means score below 0.9.

We go through four compounds from PubChem BioAssay (EPA / NIEHS).

Sequence of Broad substrate specificity ATP-binding cassette transporter ABCG2 (Homo sapiens) (Q9UNQ0 whole entry, looked up): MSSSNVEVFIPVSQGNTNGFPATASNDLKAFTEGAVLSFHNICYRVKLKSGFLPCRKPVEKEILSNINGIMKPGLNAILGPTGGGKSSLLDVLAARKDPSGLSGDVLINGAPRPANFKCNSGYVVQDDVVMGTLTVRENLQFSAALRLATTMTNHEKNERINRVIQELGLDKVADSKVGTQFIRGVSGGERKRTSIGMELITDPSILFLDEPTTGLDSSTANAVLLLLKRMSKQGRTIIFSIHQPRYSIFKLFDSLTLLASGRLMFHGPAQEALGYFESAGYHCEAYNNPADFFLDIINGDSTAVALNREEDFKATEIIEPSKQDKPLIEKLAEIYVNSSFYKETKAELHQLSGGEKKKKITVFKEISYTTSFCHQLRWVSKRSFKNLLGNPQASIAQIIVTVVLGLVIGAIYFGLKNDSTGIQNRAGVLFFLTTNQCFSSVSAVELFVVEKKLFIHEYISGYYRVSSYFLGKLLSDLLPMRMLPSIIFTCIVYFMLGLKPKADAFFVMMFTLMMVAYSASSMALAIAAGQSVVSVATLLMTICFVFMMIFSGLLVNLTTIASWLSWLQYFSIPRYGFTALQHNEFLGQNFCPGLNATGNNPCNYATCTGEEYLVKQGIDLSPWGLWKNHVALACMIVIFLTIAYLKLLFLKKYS

As usually defined, the AC50 is the midpoint of the concentration-response curve, whichever way the signal moves. In the case of `NC(=Nc1ccccc1)Nc1ccccc1`, the compound was classed as inactive in experiment [1], in [2], in experiment [3], in experiment [4], in experiment [6] and in [7]. Besides, the result in experiment [8], in experiment [9], in experiment [10], in experiment [11], in [12] and in [13] was inactive. Also, the compound was classed as inactive in experiment [14], in experiment [15] and in experiment [16]. Besides, the AC50 in experiment [5] was 50 µM (active).
For `CC(N)=O`, the outcome in experiment [1], in experiment [2], in experiment [3], in [4], in experiment [5] and in experiment [6] was inactive. Further, the call in experiment [7], in [9], in experiment [10], in experiment [17], in [11] and in experiment [12] was inactive. Also, the call in experiment [13], in [14], in experiment [15], in experiment [18] and in experiment [19] was inactive. The AC50 in experiment [8] was 0.256 µM (active).
Turning to `Cc1c(C)c2c(c(C)c1O)CCC(C)(COc1ccc(CC3SC(=O)NC3=O)cc1)O2` (stereo not drawn), the call in experiment [1], in [2], in [6], in [7], in experiment [20] and in [10] was inactive. The result in experiment [11], in experiment [14] and in [15] was inactive. Also, the AC50 was 93 µM (active) in [4]; 27.5 µM (active) in experiment [5]; 0.262 µM (active) in [8]; 88.4 µM (active) in experiment [9]; 37.7 µM (active) in experiment [17]; 15.8 µM (active) in experiment [12]. Moreover, the AC50 in experiment [13] was 93.7 µM (active).
As for `OCC(O)CO`, the compound was called inactive in experiment [1], in [2], in experiment [3], in [4], in [5] and in experiment [6]. In addition, the call in experiment [7], in experiment [8], in experiment [9], in experiment [10], in experiment [17] and in experiment [11] was inactive. The compound was classed as inactive in experiment [12], in experiment [13], in experiment [14], in experiment [15], in experiment [18] and in experiment [16].
